Tb PGK inh: inhibitors of T. brucei phosphoglycerate kinase; 0.043% of 380,000 active; Potency, µM (series often up to 57.5 µM), most hits filed as inhibitors; PGK/GAPDH coupled, Kinase-Glo luminescence, 60 min; note: nearly all actives have a fitted effect of over 60% in size
Target sequence (P07378 whole entry, looked up): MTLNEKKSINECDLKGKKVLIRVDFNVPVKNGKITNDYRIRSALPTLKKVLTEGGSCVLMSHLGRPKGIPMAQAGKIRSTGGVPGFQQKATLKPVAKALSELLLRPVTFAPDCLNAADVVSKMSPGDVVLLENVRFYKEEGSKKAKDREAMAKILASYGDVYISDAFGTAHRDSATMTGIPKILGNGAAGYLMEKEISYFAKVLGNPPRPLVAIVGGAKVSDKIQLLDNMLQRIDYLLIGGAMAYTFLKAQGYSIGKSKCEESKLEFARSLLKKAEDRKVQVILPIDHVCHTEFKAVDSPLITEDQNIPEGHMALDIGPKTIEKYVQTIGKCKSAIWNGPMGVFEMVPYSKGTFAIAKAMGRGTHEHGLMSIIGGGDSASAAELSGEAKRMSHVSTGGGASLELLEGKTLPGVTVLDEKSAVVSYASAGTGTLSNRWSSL
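Luminescent ATP detection (Kinase-Glo Plus) follows a 60-minute room-temperature incubation, with wells lacking PGK as controls. Buffer: 100 mM TEA (pH 7.6), 5 mM MgCl2, 0.01% Tween-20. Coupling enzyme GAPDH (100 nM final) supplies unstable 1,3-BPG in-well.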
FEN1 inhibitor: inhibitors of human flap endonuclease 1; P39748; Recombinant FEN1 flap cleavage, fluorescence, 15 min; Potency, µM (highest dose often 114 µM), most hits filed as inhibitors; 0.35% of 390,000 active; AID 588795; note: nearly all actives have a fitted effect of over 65% in size
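Potency values derive from four-parameter Hill fits of normalized qHTS data. The reaction used 10 nM FEN1 preincubated 15 min at room temperature with compound, then 50 nM DNA substrate, read at 0 and 15 min.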
RECQ1 helicase: blocks DNA unwinding by human RECQ1. P46063. RECQ1 DNA unwinding, red fluorescence kinetic read. Potency, µM (doses to about 57.3 µM), hits mostly inhibitors. 0.54% of 240,000 active; note: nearly all actives have a fitted effect of over 30% in size
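RECQ1T1 50 nM; forked duplex (20 bp + 30-nt ss tails) 200 nM, ATP 2 mM final; pH 8.0, 2 mM MgCl2, 2.5 ug/ml poly(dI-dC); 15 min compound preincubation; discontinuous kinetic read over 2 h at RT.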
APE1 inh-1: APE1 (human) endonuclease inhibition. 0.35% of 350,000 active. P27695. AID 2517. Potency, µM (series often up to 65.8 µM), usual class: inhibitors. recombinant APE1, TAMRA/BHQ-2 abasic DNA cleavage fluorescence; note: nearly all actives have a fitted effect of over 55% in size
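Compound pre-exposure to 0.75 nM APE1, 15 min at ambient temperature. Reaction initiated with 50 nM TAMRA/BHQ-2 THF substrate, read immediately in kinetic mode, 525 nm excitation, 598 nm emission.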
BLM helicase inh: inhibitors of human Bloom syndrome helicase BLM; P54132; recombinant BLM DNA unwinding, fluorescence dequenching; Potency, µM (series often up to 56.1 µM), most hits filed as inhibitors; 0.2% of 350,000 active; AID 2528; note: nearly all actives have a fitted effect of over 35% in size
APE1 dye cs: counter-screen for APE1 inhibitors: DNA dye displacement; shares compounds with APE1 inh-1; DNA fluorescent dye displacement counterscreen, fluorescence; Potency, µM (highest dose often 28.5 µM), usual class: inhibitors; 7% of 480 active; AID 2564;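 note: loss of thiazole orange fluorescence as the dye is displaced from duplex DNA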
Endo IV inh: Endo IV (E. coli) inhibition counter-screen. shares compounds with APE1 inh-1. E. coli Endo IV, fluorogenic AP-site DNA cleavage. Potency, µM (titrated, usually from 27.1 µM), hits mostly inhibitors. 4% of 560 active. AID 2565
APE1 inh-2: confirmation of inhibitors of human APE1 endonuclease; shares compounds with APE1 inh-1; purified APE1, fluorogenic abasic-site DNA cleavage; Potency, µM (top dose mostly 57.1 µM), actives largely listed as inhibitors; 44% of 750 active; note: nearly all actives have a fitted effect of over 30% in size
APE1 FP: compounds that displace a DNA probe from human APE1. shares compounds with APE1 inh-1. APE1 binding to TAMRA-labelled double-stranded DNA, fluorescence polarization displacement. Potency, µM (highest dose often 28.5 µM), usual class: inhibitors. 7% of 480 active
A number is an active result; - = inactive; ? = inconclusive; . = no result shown. A selection: hits, their analogues and other compounds. The true share with any hit is near 0.74%. Calls come from the whole dose curve; as a rule, active = well fitted curve in the direction sought with a large enough effect; inconclusive = small, poorly fitted or top-dose-only effect, or another doubt; inactive = no such curve, though single readings can be large; an effect the other way counts as inactive or inconclusive.

SMILES	Tb PGK inh	FEN1 inhibitor	RECQ1 helicase	APE1 inh-1	BLM helicase inh	APE1 dye cs	Endo IV inh	APE1 inh-2	APE1 FP
O=C(Cc1csc(N2CCOCC2)n1)N/N=C/c1ccc(O)c(O)c1O	-	?	?	2.24µM	-	?	-	?	-
NC(=O)c1cc(N2C(=O)C=CC2=O)ccc1Cl	-	-	-	-	-	.	.	.	.
CCOc1ccc(Br)cc1S(=O)(=O)Nc1ncn[nH]1	-	-	.	-	-	.	.	.	.
COc1ccc(-n2c(C)ccc2-c2ccccc2)cn1	-	-	.	-	-	.	.	.	.
CC(CNCCCn1cnc2c(OCc3ccccc3)ncnc21)c1ccccc1 (stereo not given)	-	-	.	.	.	.	.	.	.
CC1(OC(=O)c2ccco2)C(=O)C=C2C=C(c3ccsc3)OC=C2C1=O (stereo not given)	.	.	-	?	-	.	.	.	.
Cn1c(SCC(=O)Nc2ccc3nc(SCC(=O)N4CCCC4)sc3c2)nnc1-c1ccccc1	-	-	?	?	-	.	.	-	.
CCC(=O)N(CCC(c1ccccc1)c1ccco1)Cc1cccs1 (stereo not given)	-	-	-	-	-	.	.	.	.
CCN(CC)C(=O)c1[nH]cnc1C(=O)Nc1ccccc1F	-	.	.	.	.	.	.	.	.
O=C(c1ccc2nc(-c3ccco3)c(-c3ccco3)nc2c1)N1CCN(c2ncccn2)CC1	-	-	-	?	?	?	-	?	-
Cc1ccc2c(c1)C1C=CCC1C(C(=O)O)N2 (stereo not given)	.	.	8.91µM	15.8µM	14.1µM	?	-	14.1µM	-
Cc1cc2c3c(cccc3n1)C(=O)c1ccccc1-2	.	.	-	?	-	?	-	?	2.51µM
Clc1ccc2nc(-c3ccccc3)[nH]c2c1	.	.	-	?	-	.	.	.	.
c1ccc(-c2nc(NC3CCCC3)c3ccccc3n2)cc1	-	-	.	-	-	.	.	.	.
Cc1cccc(N=C2NC(=O)/C(=C/c3cccn3C)S2)c1C	-	-	-	-	-	.	.	.	.
Cc1ccc(/C=C2\SC(=S)N(c3cccnc3)C2=O)o1	-	-	?	16µM	-	?	-	-	-
CCOc1cc(/C=N/Nc2cc(C)nc(-n3nc(C)cc3C)n2)ccc1O	-	-	-	-	-	.	.	-	.
O=C(NCc1nnc(SCC(=O)N2CCOCC2)o1)c1cccs1	-	-	-	-	-	.	.	.	.
COc1cc(C(=O)NC2CCN(C)CC2)ccc1Nc1ncc2c(n1)N(C1CCCC1)CCC(=O)N2C(C)C	-	-	.	.	.	.	.	.	.
O=c1cc(-c2ccc(O)c(O)c2)oc2cc(O)c(C3OC(CO)C(O)C(O)C3O)c(O)c12 (stereo not given)	?	?	-	7.9µM	-	?	-	3.2µM	-
Cc1ccccc1NS(=O)(=O)c1cccc(-c2nnc(-c3ccccc3)o2)c1	-	-	-	-	-	.	.	.	.
Cc1ccc(C(=O)O)cc1-c1ccc(/C=C2/NC(=O)N(c3ccccc3)C2=O)o1	?	?	17.8µM	11.2µM	-	-	-	?	-
NCCCC[C@H](NC(=O)[C@@H](Cc1ccccc1)NC(=O)[C@H](Cc1c[nH]c2ccccc12)NC(=O)[C@@H](CCCCN)NC(=O)[C@@H](Cc1c[nH]c2ccccc12)NC(=O)[C@@H](N)Cc1cnc[nH]1)C(N)=O	.	.	-	-	-	.	.	.	.
CC(C)Oc1ccc(C2CC(=O)N(c3cccc(C(=O)O)c3)C2=O)cc1 (stereo not given)	-	-	-	-	-	.	.	.	.
O=C(NN=C1c2ccccc2-c2ccccc21)c1ccccc1	-	-	?	13µM	-	.	.	-	.
SMILES	Tb PGK inh	FEN1 inhibitor	RECQ1 helicase	APE1 inh-1	BLM helicase inh	APE1 dye cs	Endo IV inh	APE1 inh-2	APE1 FP
COc1ccc(/C=C/C(=O)NC(=S)Nc2ccc(C(=O)O)cc2)cc1	-	?	-	-	-	.	.	-	.
CCOC(=O)NC1(NCc2ccccc2)Oc2ccccc2O1	-	-	?	2.5µM	-	-	-	?	-
COc1ccc2nc(NC(=O)c3nc(SCc4cccc(C)c4)ncc3Cl)sc2c1	-	-	.	.	-	.	.	.	.
O=C(O)c1ccc(COc2ccccc2/C=C2/NC(=O)N(c3cccc(Cl)c3)C2=O)cc1	-	56.2µM	?	?	20µM	.	.	15.8µM	.
O=C(CCCl)Nc1nnc(SCC(=O)NC2CCCC2)s1	-	-	.	-	-	.	.	.	.
Cc1cccc(OC(=O)Cn2c(C(F)(F)F)nc3ccccc32)c1	-	-	-	35µM	-	-	-	?	-
CCOC(=O)Cc1csc(SCC(=O)Nc2nccs2)n1	-	-	.	-	.	.	.	.	.
Cc1c(N)cc(N)cc1C(=O)O	-	-	-	20µM	-	-	-	-	-
Oc1cccc(Nc2c3ccccc3nc3ccccc23)c1	-	?	.	-	-	.	.	.	.
Cc1ccc2nc(CSc3nnc(-c4ccco4)o3)cc(=O)n2c1	-	-	?	22.4µM	?	-	-	-	-
Cc1ccc2oc(=O)c(/C=C(\O)c3sc(C)nc3C)nc2c1	-	-	-	-	-	.	.	.	.
C/C=C\C=C/C(=O)Nc1cccc(C2=NOC3(C2)C[C@@H](C(N)=O)N(C(=O)/C=C/C=C\C)C3)c1 (stereo not given in full)	?	50.1µM	22.4µM	35.5µM	10µM	.	.	?	.
COc1cc2sc3cc(NCc4ccc5c(c4)OCO5)ccc3c(=O)c2cc1OC	-	?	.	-	.	.	.	.	.
CC(=O)CCC(=O)NCCc1ccccc1F	-	-	-	-	-	.	.	.	.
COc1ccc(CCNC(=O)Cn2nc(C)c3c(C)n(-c4ccccc4)nc3c2=O)c(OC)c1	-	-	.	-	-	.	.	.	.
O=C(CSc1nc(-c2ccccc2)nc2c1Cc1ccccc1O2)Nc1ccccc1	.	.	-	?	-	.	.	.	.
Cc1cccc2c(N)c3c(nc12)CCCC3 (tested in a mixture with another compound)	-	?	-	?	-	.	.	.	.
CCc1nnc(NS(=O)(=O)c2ccc(NC(=S)NC(=O)c3ccccc3)cc2)s1	-	-	-	-	-	.	.	.	.
CCc1nc2ccc(C(=O)Nc3ccc(NC(C)=O)cc3)cc2nc1CC	-	-	-	-	-	.	.	.	.
COc1cc2[nH]c(-c3ccc(C)cc3)cc(=O)c2cc1OC	-	-	-	-	-	.	.	.	.

Screening data as filed in PubChem.
